Dicer inh = blocks human Dicer maturation of pre-miR-21; cat-ELCCA pre-miR-21 Dicer processing, chemiluminescence; hits give high values; Q9UPY3; 6% of 47,000 active; z-score at 25 µM; in the data active = z-score above about 3, passing the limit was not always enough;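 also: plate controls were vehicle for no effect and no enzyme for full effect; higher signal means more uncleaved substrate so more Dicer inhibition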
An asterisk follows results filed as active. This is one part of a sample in which hits are shown more often than they occur.

SMILES | Dicer inh
COc1ccc2c(c1OC)C(=O)OC2Nc1cc(C)ccn1 (centres undefined) | 1.1
CSC(=S)NNC(=O)c1cc(C)[nH]n1 | 0.31
CN(C)c1c(F)cc(C(=O)NC(=O)Nc2nnc(C(F)(F)F)s2)cc1F | -0.95
O=C(Nc1ccc(OC(F)(F)F)cc1)Nc1cnn(-c2ccccc2)c1C(F)(F)F | 0.46
O=C1OC(Nc2ccccc2SCc2ccccc2Cl)c2ccccc21 (centres undefined) | 3.3*
Cn1cc(Br)c(C(=O)Nc2nc3ccc4ccccc4c3s2)n1 | 0.9
COC(=O)C1=C(C)N(c2ccc(F)cc2)CC1=O | 3.2*
O=C(O/N=C1\CCCc2[nH]c3ccccc3c21)c1c(Cl)cccc1Cl | 0.65
CCOC(=O)C(=CNc1ccc(F)cc1)C(=O)OCC | -0.11
Cc1ccc(-c2cc(C(F)(F)F)c(C#N)c(SCC(=O)O)n2)cc1 | -0.53
CCSc1nnc(NC(=O)c2ccncc2)s1 | 2
CCCn1c(NCc2ccccn2)nc2ccccc21 | 1.7
Cc1[nH]c2ccccc2c1C(=O)CSc1nnc(-c2cccs2)n1C | 0.7
O=c1oc2ccccc2n1Cc1cccc(Cl)c1 | 0.02
CN1CCc2c(sc3c2C(=O)NC(c2ccc(F)cc2)N3)C1 (centres undefined) | -1
COc1ccc(C2CC(c3ccc(Br)cc3)=NN2C(=O)CSc2nncn2C)cc1 (centres undefined) | -1.5
CCOC(=O)C1=C(C(=O)OCC)SC(=C2C(=S)C(C)(C)N(C(C)=O)c3cc(C)ccc32)S1 | 3.4*
O=C(O)CCC(=O)c1ccc2c(c1)OCCCO2 | 1.2
CC(C)Oc1c(N2CCOCC2)c(=O)c1=O | 5.3*
CNC(=S)NNC(=O)c1ccc2ncccc2c1 | -0.02
CCOc1ccc(/C(O)=C2\C(=O)C(=O)N(c3nccs3)C2c2cccc(Cl)c2)cc1 (centres undefined) | 1.8
COc1ccc(C2Oc3c(OC)cccc3C3CC(c4cc(OC)ccc4O)=NN32)c(OC)c1 (centres undefined) | 2.8
Cc1c(CCC(C)C)c(-n2ccnc2)n2c(nc3ccccc32)c1C#N | 3.5*
Cc1cc(-c2cccs2)c2c(n1)sc1c(O)cc(=O)[nH]c12 | -1.6
CCC1CSC(Nc2ccc(C)c(Cl)c2)=N1 (centres undefined) | -0.71
SMILES | Dicer inh
CCOC(=O)Oc1ccc2c(=O)c(Oc3cc(C)cc(C)c3C)coc2c1 | -1
COc1ccc(C(=O)CC2(O)C(=O)Nc3ccc(Cl)cc32)cc1 (centres undefined) | -0.35
CN(C)C(=O)Nc1cccc(Cl)c1Cl | 13
Cc1ccc(OCCSc2nc3ccccc3o2)cc1 | -1.5
Clc1cc(Cl)c2nc(Oc3cccc(N4CCOCC4)c3)sc2c1 | -0.16
CC(C)CC(NC(=O)Cc1ccsc1)C(=O)NNC(=O)c1ccccc1Cl (centres undefined) | -0.88
Cn1nnnc1SCCNCc1cc(Cl)ccc1OCc1ccc(Cl)cc1 | 0.37
O=C1NC(c2ccccc2Cl)Nc2sc3c(c21)CCCC3 (centres undefined) | 5.9*
Cc1c(C(=O)OC(C)C)c2cc(NS(C)(=O)=O)ccc2n1S(C)(=O)=O | 0
Cc1cc(F)ccc1S(=O)(=O)Nc1ccc2oc3c(c2c1)CC(C)CC3 (centres undefined) | 6.6*
CCOC(=O)c1c(N(C)S(C)(=O)=O)sc(C)c1C | 3.6*
CCC(CO)NS(=O)(=O)c1cc(-c2nnc3c4ccccc4c(C)nn23)ccc1C (centres undefined) | 2.4
Cn1cncc1S(=O)(=O)/C(C#N)=C/c1ccccc1Sc1ccc(Cl)cc1 | -1.5
Cc1ccc(O)c(C2=NN3C(C2)c2cc(Br)ccc2OC3c2cccnc2)c1 (centres undefined) | 5.2
Cn1c(=O)[nH]c(=O)c2c1nc(NCCCO)n2CCCc1ccccc1 | 3.4*
O=C1Sc2ccc(S(=O)(=O)Nc3ccc4oc(=O)sc4c3)c3cccc1c23 | 11*
COc1cccc(C2C(C(=O)OC(C)C)=C(C)NC3=C2C(=O)CC(c2cccs2)C3)c1OC (centres undefined) | 2.7
O=C(Nc1ccc2ccccc2n1)c1c(Cl)cccc1Cl | 1.7
CN(C(=O)c1cnn2c(C(F)F)cc(-c3ccccc3)nc12)C1CCCCC1 | 1.2
CCOC(=O)c1cnc(C(F)(F)F)nc1Nc1ccccc1 | -1.3
CC(C)NC(=O)O/N=C(\N)COc1ccc(C(C)(C)C)cc1 | 0.55
O=C(Cn1c(=O)oc2ccccc21)Nc1nnc(SCC(=O)N2CCCCC2)s1 | 1.1
CCOC(=O)C(NC(C)=O)(Nc1ccccc1F)C(F)(F)F (centres undefined) | -1.9
Cn1c(=O)c2[nH]c(NCc3ccccc3Cl)nc2n(C)c1=O | -0.56
N[C@@H](Cc1cc(I)c(Oc2cc(I)c(O)c(I)c2)c(I)c1)C(=O)O | 4.3*
SMILES | Dicer inh
CCOC(=O)c1cc(C)n(-c2cccc(Cl)c2Cl)c1-c1ccccc1 | -0.36
CCCn1c(NCc2cccc(Br)c2)nc2ccccc21 | 1.3
O=S(=O)(c1ccc(F)c(Cl)c1)N1CCC(O)(c2ccc(Cl)cc2)CC1 | 0.04
CC(C)(C)c1ccc(-c2n[nH]c(=S)n2Cc2ccco2)cc1 | -0.25
Nc1ccccc1CC(c1c[nH]c2ccccc12)c1c[nH]c2ccccc12 | 4.8*
CCOC(=O)N1CCCN=C1NNc1cc(F)ccc1C | -0.47
CC1=C(C(=O)OCC2CCCO2)C(c2cccc(C)c2)C2=C(CC(C)(C)CC2=O)N1 (centres undefined) | 2.2
O=S(=O)(NCc1c(Cl)cccc1Sc1ccc(Cl)cc1)c1ccc(-c2ccno2)s1 | -0.87
Cc1c(Cc2ccccc2)c(-n2ccnc2)n2c(nc3ccccc32)c1C#N | 1.7
O=C(CN1c2ccccc2Sc2ccccc21)NNC(=S)Nc1ccccc1 | 5.2*
COC(=O)Nc1cc(C)nc2ccccc12 | -0.2
CCOC(=O)c1c(C)n(-c2ccc(N(C)C)cc2)c2ccc(O)cc12 | 6.6*
COc1cccc(C(=O)/C=c2\[nH]c(=O)/c(=C\c3ccccc3)s2)c1 | 0.93
Cc1ccc(S(=O)(=O)NNC(=S)Nc2ccc(Cl)cc2)cc1 | 6.1*
NC(=O)C1=C(O)C(=O)N(C2CCCCC2)C1 | -0.75
N#Cc1c(NC(=O)CSc2ccc(Cl)cc2)sc2c1CCC2 | 0.24
O=C1Sc2ccc(S(=O)(=O)Nc3cccc(Cl)c3)c3cccc1c23 | 2.4
Cc1ccc(C2(C)SCc3cc(C)c(C)cc3CS2)cc1 | -1.1
Cc1c(Br)cc2nsnc2c1C | 2
COCCNC(=O)c1nn2c(c1Cl)NC(c1ccc(Br)cc1)CC2C(F)(F)F (centres undefined) | 2.7
CCOC(=O)c1sc(SCc2ccccc2)c2c1CC(c1ccccc1)CC2=O (centres undefined) | -0.11
OC[C@H]1O[C@@H](Oc2ccccc2)[C@H](O)[C@@H](O)[C@@H]1O | 1.7
O=C(Cn1cc(C(=O)c2ccco2)c2ccccc21)NCc1ccco1 | -1.1
COc1cc(OC)cc(-c2nc3n(n2)C(c2cccc(OC)c2OC)C2=C(CC(C)(C)CC2=O)N3)c1 (centres undefined) | 0.32
Cc1cc(C)c2c(n1)sc1c(SCc3ccc(F)cc3)ncnc12 | 1
SMILES | Dicer inh
Cc1cccc(C)c1NC(=S)NNC(=O)c1cccnc1 | -0.05
COC(=O)c1cc2c(N)c(C(=O)OC)sc2nc1C(OC)OC | 1.1
CC(=O)Nc1ccc(S(=O)(=O)Oc2ccccc2Cl)cc1 | -1.1
N#C/C(=N\Nc1ccccc1Cl)S(=O)(=O)c1ccc(Cl)cc1 | 1.2
NC(=O)C1CCN(C(=S)NC2CC3C=CC2C3)CC1 (centres undefined) | -0.16
CSc1nc(CSc2ccc(Cl)cc2)nc(C2CC2)c1C#N | 6.9
CCOC(=O)c1c(NC(=O)c2nc3ncccn3n2)sc(C)c1C | 1.8
O=C1CC(c2cccs2)CC2=C1C(c1ccc(Cl)cc1)Nc1ccccc1N2 (centres undefined) | 65
CCOC(=O)[C@@H](N)Cc1ccccc1 | -0.77
Nc1ccc2oc(-c3cccc(Cl)c3)nc2c1 | 2.3
Clc1ccccc1OCc1nn2c(-c3ccccc3)nnc2s1 | 2.6
